PubChem BioAssay (NCATS)
Activity calls are given as the source filed them. The call rests on the fitted dose curve; in most records, active means well fitted inhibition curve with a large enough effect; inconclusive means small, poorly fitted or top-dose-only effect; inactive means flat fitted curve, though single readings scatter.

Biological target: ATP-dependent DNA helicase Q1 (Homo sapiens) (UniProt P46063)
Test: qHTS Validation Assay for Inhibitors of RecQ-Like Dna Helicase 1 (RECQ1) (AID 2353)
Conditions: recombinant RECQ1 helicase DNA unwinding assay; series mostly up to 25.6 µM; activity change, negative = inhibition: at the top concentration
Source text: Survival of cells and the faithful propagation of the genome depend on elaborate mechanisms of detecting and repairing DNA damage. Treatment of advanced cancer relies on radiation therapy or chemotherapy, which kill cancer cells by causing extensive DNA damage. It is often found, that cancer cells develop resistance to therapy through enhanced activity of DNA repair functions; this has led to an increased interest in developing drugs that interfere with DNA repair, which could sensitize cancer cells to conventional therapy.
This validation qHTS assay pertains to human RECQ1, which is important in resolving abnormal DNA structures formed during replication or homologous recombination. Shutting down the expression of RECQ1 leads to chromosomal instability and higher radiation sensitivity in cultured cells.
The validation assay was a fluorescence quenching based kinetic qHTS for RECQ1 Helicase DNA unwinding. The activity was measured as ATP-dependent separation of a 20-bp DNA duplex extended by 30-nt single-stranded tails (forked duplex). The forked DNA substrate was tagged with rhodamine fluorophore (carboxytetramethyl rhodamine, TAMRA) and BHQ-2 (Black Hole Quencher 2) dark quencher. Strand separation results in an increase in the fluorescence of TAMRA (excitation 525 nm, emission 598 nm). This substrate construct operates in a red-shifted region where very few compound library members have been noted to fluoresce (PubChem AIDs 593 and 594). An additional feature of the assay is the inclusion of 2.5 ug/ml poly (dIdC), to reduce interference by compounds such as DNA intercalators, a major source of false inhibitors.
Opher Gileadi, Structural Genomics Consortium, University of Oxford
Screening Center PI: Austin, C.P.
Screening Center: NIH Chemical Genomics Center [NCGC]
Three uL of reaction buffer (25 mM Tris-HCl (pH 8.0), 5 mM NaCl, 2 mM MgCl2, 1mM DTT, 0.01% Tween- 20, and 2.5 ug/ml poly(dI-dC), including enzyme (50 nM RECQ1T1), were dispensed into a 1536-well Greiner black assay plate via solenoid-valve based nanoliter dispensers. Compounds (23 nl each in columns 5-48) and control (23 nl each in column 2 as dose-response) were transferred via a Kalypsys pintool equipped with a 1536-pin array. The plates were incubated for 15 min at room temperature, and then 1 ul of substrates (200 nM DNA and 2 mM ATP, final concentrations) was added to start the reaction. The plate was transferred into a ViewLux high-throughput CCD imager where the reaction progress was measured in a discontinuous kinetic mode (two reads spaced 2 hours apart, with intermediate room temperature incubation of the covered assay plate) by using standard red-fluorescence optics (excitation filter 525 nm, emission filter 598 nm). Enzyme-free and vehicle (DMSO) controls were included for signal normalization.
Potency means the concentration at half of the fitted maximal effect.

Sequence of ATP-dependent DNA helicase Q1 (Homo sapiens) (P46063 whole entry, looked up): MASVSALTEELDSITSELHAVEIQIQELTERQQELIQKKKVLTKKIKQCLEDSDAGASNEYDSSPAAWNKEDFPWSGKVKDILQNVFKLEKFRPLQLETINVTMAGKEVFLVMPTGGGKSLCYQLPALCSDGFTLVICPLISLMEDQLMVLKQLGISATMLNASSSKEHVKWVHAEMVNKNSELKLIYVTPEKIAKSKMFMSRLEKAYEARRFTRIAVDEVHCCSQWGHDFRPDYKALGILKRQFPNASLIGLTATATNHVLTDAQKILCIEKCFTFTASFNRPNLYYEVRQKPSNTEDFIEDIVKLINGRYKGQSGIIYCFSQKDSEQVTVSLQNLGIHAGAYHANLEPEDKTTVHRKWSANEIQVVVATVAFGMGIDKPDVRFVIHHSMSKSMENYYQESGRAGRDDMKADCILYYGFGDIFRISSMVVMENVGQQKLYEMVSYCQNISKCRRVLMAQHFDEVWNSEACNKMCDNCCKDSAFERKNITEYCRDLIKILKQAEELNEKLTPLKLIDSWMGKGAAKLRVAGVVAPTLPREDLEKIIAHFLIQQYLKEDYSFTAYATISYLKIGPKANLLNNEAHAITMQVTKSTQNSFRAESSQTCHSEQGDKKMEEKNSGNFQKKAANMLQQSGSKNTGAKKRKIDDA

Row | SMILES | activity change, negative = inhibition | Potency
1 | Nc1ncnc2c1ncn2[C@@H]1O[C@H](C(=O)NC2CC2)[C@H](O)[C@H]1O | -0.272% (inactive) | –
2 | NCCC(=O)NCCc1cnc[nH]1 | -0.826% (inactive) | –
3 | NCCNC(=O)c1ccc(Cl)cc1 | -2.51% (inactive) | –
4 | OC[C@H]1O[C@@H](n2cnc3c(N[C@H]4CC5CCC4C5)ncnc32)[C@H](O)[C@@H]1O (stereo not given in full) | -0.303% (inactive) | –
5 | C[C@H]1CC2[C@@H]3CCC4=CC(=O)C=C[C@]4(C)[C@@]3(F)[C@@H](O)C[C@]2(C)[C@@]1(O)C(=O)CO (stereo not given in full) | -3.45% (inactive) | –
6 | Cc1cn([C@H]2C[C@@H](N=[N+]=[N-])[C@@H](CO)O2)c(=O)[nH]c1=O | -1.07% (inactive) | –
7 | CCCNC[C@H](O)COc1ccccc1C(=O)CCc1ccccc1 | 0.375% (inactive) | –
8 | OC[C@H]1O[C@@H](n2cnc3c(Nc4ccccc4)ncnc32)[C@H](O)[C@H]1O | -0.958% (inactive) | –
9 | CNc1ncnc2c1ncn2[C@@H]1O[C@H](CO)[C@H](O)[C@H]1O | -1.11% (inactive) | –
10 | N[C@H](Cc1ccc(O)c(O)c1)C(=O)O | -9.83% (inactive) | –
11 | CC(C)C1NC(=O)[C@H](CCCCN)NC(=O)[C@@H](Cc2c[nH]c3ccccc23)NC(=O)[C@H](Cc2ccc(O)cc2)NC(=O)[C@H](C)N(C)C(=O)[C@H](Cc2ccccc2)NC1=O (stereo not given in full) | -1.91% (inactive) | –
12 | N=C(N)SCCc1cccc(CCSC(=N)N)c1 | 3.87% (inactive) | –
13 | N.N.N.N.N.N.N.N.N.N.N.N.N.N.O.O.[Cl-].[Cl-].[Cl-].[Cl-].[Cl-].[Cl-].[Ru].[Ru].[Ru] | – | 4.47 µM (active)
14 | NC(=S)c1ccc[n+]([C@@H]2O[C@@H](COP(=O)([O-])OP(=O)(O)OC[C@H]3O[C@@H](n4cnc5c(N)ncnc54)[C@H](OP(=O)(O)O)[C@H]3O)C(O)C2O)c1 (stereo not given in full) | -3.13% (inactive) | –
15 | Nc1nc(Nc2ccccc2)nc2c1ncn2[C@@H]1O[C@H](CO)[C@H](O)[C@H]1O | 3.65% (inactive) | –
16 | NC(=O)C1=CN(C2OC(COP(=O)(O)OP(=O)(O)OC[C@H]3O[C@@H](n4cnc5c(N)ncnc54)[C@H](OP(=O)(O)O)[C@H]3O)C(O)C2O)C=CC1 (stereo not given in full) | 0.0967% (inactive) | –
17 | CN1C2CCC1CC(NC(=O)c1nn(C)c3ccccc13)C2 (stereo not given) | 2.91% (inactive) | –
18 | OC[C@H]1O[C@@H](n2cnc3c(NCCc4ccccc4)ncnc32)[C@H](O)[C@H]1O | -1.05% (inactive) | –
19 | COc1ccc(CCNC[C@@H](O)c2ccc(O)cc2)cc1OC | -3.85% (inactive) | –
20 | NC(=S)NCCCC(N)C(=O)O (stereo not given) | -4.53% (inactive) | –

Row | SMILES | activity change, negative = inhibition | Potency
21 | COc1c2c(nc3ccccc13)OC(C(C)(O)CO)C2 (stereo not given) | -0.636% (inactive) | –
22 | CC(=O)O[C@H]1C[C@@H]2CCC3C(CC[C@@]4(C)[C@H]3C[C@H]([N+]3(C)CCCCC3)[C@@H]4OC(C)=O)[C@@]2(C)C[C@@H]1[N+]1(C)CCCCC1 (stereo not given in full) | 26.1% (inactive) | –
23 | COc1cc2c(cc1OC)C(c1ccccc1)CN(C)CC2 (stereo not given) | 1.15% (inactive) | –
24 | CN1CCc2cc(Cl)c(O)cc2C(c2ccccc2)C1 (stereo not given) | 3.61% (inactive) | –
25 | C[C@H](Cc1ccccc1)Nc1ncnc2c1ncn2[C@@H]1O[C@H](CO)[C@H](O)[C@H]1O | -7.07% (inactive) | –
26 | CCCCC#Cc1nc(N)c2ncn([C@@H]3O[C@H](C(=O)NCC)[C@@H](O)[C@H]3O)c2n1 | -3.4% (inactive) | –
27 | CC(O)[C@@H](O)[C@H]1CNc2nc(N)[nH]c(=O)c2N1 (stereo not given in full) | 1.49% (inactive) | –
28 | C[C@]12CCC(=O)C=C1CC[C@@H]1C2[C@@H](O)C[C@@]2(C)[C@H]1CC[C@]2(O)C(=O)CO (stereo not given in full) | -0.188% (inactive) | –
29 | NCCCCNS(=O)(=O)c1cccc2c(Cl)cccc12 | 12.3% (inactive) | –
30 | C[C@]12C=CC(=O)C=C1CCC1C2=CC[C@]2(C)[C@@H](C(=O)CN3CCN(c4cc(N5CCCC5)nc(N5CCCC5)n4)CC3)CC[C@@H]12 (stereo not given in full) | 4.07% (inactive) | –
31 | OC[C@H]1O[C@@H](n2cnc3c(NC4CCCC4)ncnc32)[C@H](O)[C@H]1O | -5.23% (inactive) | –
32 | CCCCCCCCCCCCCCC/C=C/[C@@H](O)[C@H](NC(=O)CCCCCCCCCCCCC)OC (tested in a mixture with another compound) | -7.44% (inactive) | –
33 | CN1C(=O)CCC1c1cccnc1 (stereo not given) | 3.43% (inactive) | –
34 | CN1C2CC(OC(=O)C(CO)c3ccccc3)CC1C1OC12 (stereo not given) | 3.52% (inactive) | –
35 | CCSC(N)=Nc1ccc(C(F)(F)F)cc1 | 0.196% (inactive) | –
36 | CN=C(N)NCCCC(N)C(=O)O (stereo not given) | -5.2% (inactive) | –
37 | Cc1ccccc1N1CCN(S(=O)(=O)C[C@]23CCC(CC2NC(=O)[C@@H](N)CCS(C)(=O)=O)C3(C)C)CC1 (stereo not given in full) | 0.859% (inactive) | –
38 | CNCC[C@@H](Oc1ccc(C(F)(F)F)cc1)c1ccccc1 | -3.04% (inactive) | –
39 | NC(=NCCC[C@H](N)C(=O)O)NO | -0.711% (inactive) | –
40 | O=C(O)CC[C@H](NC(=O)c1ccccc1C(=O)O)C(=O)O | -3.2% (inactive) | –
